# Laboratory results: the supplement of paper PMC6555819
# How the values were obtained:
# Assay in all cases: PBM binding z-score (relative to random genomic background probes); higher = stronger binding; sequences stand for … in GC…GCGATTGACAGCGTAGAATGAAGG
# [1] = system: FXR:RXRa (NR concentration 270 nM, RXRa partner concentration 90 nM)
# Method in brief: (§1)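 Ligand-free nuclear receptor dimers were bound for 1 h to custom Agilent 4×180K protein-binding microarrays. Detection used antibodies against each partner (one per run). Binding z-scores rest on regression-normalized fluorescence, with random background probes as the reference.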
# [2] = system: LXRa:RXRa (NR concentration 270 nM, RXRa partner concentration 90 nM)
# Method in brief: as §1
# [3] = system: LXRa homodimer (NR concentration 270 nM)
# Method in brief: as §1
# [4] = system: LXRb:RXRa (NR concentration 270 nM, RXRa partner concentration 90 nM)
# Method in brief: as §1
# [5] = system: LXRb homodimer (NR concentration 270 nM)
# Method in brief: as §1
# [6] = system: PPARa:RXRa (NR concentration 270 nM, RXRa partner concentration 90 nM)
# Method in brief: as §1
# [7] = system: PPARg:RXRa (NR concentration 180 nM, RXRa partner concentration 90 nM)
# Method in brief: as §1
# [8] = system: PPARg:RXRa 270nM:90nM, anti-RXR (NR concentration 270 nM, RXRa partner concentration 90 nM)
# Method in brief: as §1
# [9] = system: PPARg:RXRa 30nM:10nM, anti-RXR (NR concentration 30 nM, RXRa partner concentration 10 nM)
# Method in brief: as §1
# [10] = system: PPARg:RXRa 90nM:30nM, anti-RXR (NR concentration 90 nM, RXRa partner concentration 30 nM)
# Method in brief: as §1
# [11] = system: PPARg:RXRa DBDmut IVT, anti-RXR (DBD mutation: RXRa K156A/R161A, NR concentration 270 nM, RXRa partner concentration 90 nM)
# Method in brief: as §1
# [12] = system: PPARg:RXRa IVT, anti-PPARg (NR concentration 270 nM, RXRa partner concentration 90 nM)
# Method in brief: as §1
# [13] = system: PPARg DBDmut:RXRa IVT, anti-PPARg (DBD mutation: PPARg1 K132A/R137A, NR concentration 270 nM, RXRa partner concentration 90 nM)
# Method in brief: as §1
# [14] = system: PPARg DBDmut IVT, anti-PPARg (DBD mutation: PPARg1 K132A/R137A, NR concentration 270 nM)
# Method in brief: as §1
# [15] = system: PPARg homodimer (NR concentration 180 nM)
# Method in brief: as §1
# [16] = system: PXR:RXRa (NR concentration 270 nM, RXRa partner concentration 90 nM)
# Method in brief: as §1
# [17] = system: PXR homodimer (NR concentration 270 nM)
# Method in brief: as §1
# [18] = system: RARa:RXR (NR concentration 270 nM, RXRa partner concentration 90 nM)
# Method in brief: as §1
# [19] = system: RARa homodimer (NR concentration 270 nM)
# Method in brief: as §1
# [20] = system: RARb:RXRa (NR concentration 270 nM, RXRa partner concentration 90 nM)
# Method in brief: as §1
Sequence,PBM binding z-score [1],PBM binding z-score [2],PBM binding z-score [3],PBM binding z-score [4],PBM binding z-score [5],PBM binding z-score [6],PBM binding z-score [7],PBM binding z-score [8],PBM binding z-score [9],PBM binding z-score [10],PBM binding z-score [11],PBM binding z-score [12],PBM binding z-score [13],PBM binding z-score [14],PBM binding z-score [15],PBM binding z-score [16],PBM binding z-score [17],PBM binding z-score [18],PBM binding z-score [19],PBM binding z-score [20]
AGAATGAGGTGACCAAAGATCAGGGAAACGCTTG,0.916,0.957,-0.26,0.478,-0.291,2.24,2.48,2.2,0.478,1.46,4.37,4.21,0.497,0.08,0.216,0.534,-0.16,0.899,-0.253,1.3
TCGAGTAGGTTACCAATGGGGCATTCCGCTTTCT,0.135,1.46,-0.855,0.838,-1.11,1.01,-0.123,1.1,1.11,0.974,3.12,2.43,-0.775,-0.0752,-0.326,-0.00662,-1.08,0.186,-1.04,0.81
CCAGACAGGTGAGAAGGTAGCTCAGCCTCGATTA,-0.337,-0.342,-0.166,-0.33,-0.763,0.0761,0.0523,0.0588,-0.801,-0.121,0.778,0.189,-0.969,-0.906,0.136,-0.331,-0.00345,-0.134,0.0537,0.327
TCGAGTAGGTTACCAATGGGGGATTCAGCTTTCT,0.454,1,-0.159,2.46,5.29,1.74,0.645,2.31,1.35,2.08,3.04,3.87,3.52,5.09,0.376,1.15,-0.444,1.17,-0.393,1.06
ATATGTAGGTTATCGGGTCATTCAATTTGCGCAT,3.06,3.55,1.95,3.51,0.979,5.11,7.6,6.31,3.98,6.15,7.45,7.56,2.44,2.36,2.28,3.43,1.39,3.8,1.75,2.87
GCTGCTAGGTCAACGGATGGTCAGCTAAAGCTCG,3.29,2.35,-0.22,1.34,-0.253,3.2,2.58,2.83,0.601,2.06,4.91,3.99,0.0458,-0.872,1.84,1.21,-0.834,2.51,-0.435,4.19
CCTCGGAGGACGGAAGGTCAGAGCTGTCCGCTTT,1.07,1.43,-0.129,0.901,-1.26,1.57,-0.636,0.361,-0.964,-0.314,-0.591,-0.453,-1.93,-2.58,1.18,1.33,0.186,1.76,-0.121,2.6
